Drawing on PubChem BioAssay (Tox21), this text covers Potency and outcome for eleven compounds.

The nature of experiment [1]: qHTS assay to identify small molecule agonists of the vitamin D receptor (VDR) signaling pathway - cell viability counter screen (AID 743224). Also: nearly all actives have a fitted effect of over 50% in size. Also: potency is read from the fitted curve at half-maximal effect. The note with it: VDR-bla HEK293T viability, CellTiter-Glo luminescence, 16 h; series mostly up to 62.6 µM. An outline of the steps:
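CellTiter-Glo viability readout on VDR-bla cells, measured after 16 h of compound treatment at 37C in the same wells.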

Experiment [2] in a line: qHTS assay to identify small molecule antagonists of the vitamin D receptor (VDR) signaling pathway - cell viability counter screen (AID 743225). Also: nearly all actives have a fitted effect of over 50% in size. Particulars: VDR-bla HEK293T viability, CellTiter-Glo luminescence, 16 h; series mostly up to 61 µM. An outline of the steps: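 Cells (VDR-UAS-bla HEK 293T) are plated, rested 4 h at 37C, dosed with compound and 3 nM final 1-alpha,25-dihydroxy vitamin D3, and incubated 16 h. Viability is taken from CellTiter-Glo luminescence in the reporter wells.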

Experiment [3] is described as follows: qHTS assay to identify small molecule agonists of the NFkB signaling pathway (AID 1159509; active = well fitted curve in the direction sought with a large enough effect in the signal ratio in the repeat runs, not every such curve was filed as active; the % refers to the signal ratio). The note with it: NFkB-bla ME-180 cells, beta-lactamase FRET ratio, 5 h; series mostly up to 61 µM. An outline of the steps: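 Agonist activity was read as beta-lactamase-driven FRET change (460 and 530 nm emission, 405 nm excitation) following 1.5 hr substrate loading at room temperature. Beforehand, ME-180 NFkB-bla reporter cells were treated with compounds for 5 hr at 37 C.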

Experiment [4] can be described thus: qHTS assay to identify small molecule agonists of the NFkB signaling pathway - cell viability counter screen (AID 1159515; calls by dose curve; also: nearly all actives have a fitted effect of over 55% in size). The note with it: NFkB-bla ME-180 viability, CellTiter-Glo luminescence, 5 h; series mostly up to 61 µM. An outline of the steps: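 Tox21 library compounds were tested for cytotoxicity against NFkB-bla ME-180 cells during a 5 hr exposure at 37 C. CellTiter-Glo luminescence served as the viability read-out.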
Background: Quantitative high-throughput screening tests each substance at several concentrations.

The nature of experiment [5]: qHTS assay to identify small molecule agonists of the endoplasmic reticulum stress response signaling pathway (AID 1159516; active = well fitted activation curve with a large enough effect in the signal ratio in the repeat runs, not every such curve was filed as active; the % refers to the signal ratio). Particulars: ESRE-bla HeLa, ER stress beta-lactamase reporter, 5 h; series mostly up to 61 µM. An outline of the steps: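 Fluorescence at 460 and 530 nm (405 nm excitation) reports beta-lactamase from an ER stress response element in HeLa cells treated 5 hr at 37 C.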

Experiment [6] can be described thus: qHTS assay to identify small molecule agonists of the endoplasmic reticulum stress response signaling pathway - cell viability counter screen (AID 1159517; calls by dose curve; also: nearly all actives have a fitted effect of over 50% in size; also: potency is read from the fitted curve at half-maximal effect). The note with it: ESRE-bla HeLa viability, CellTiter-Glo luminescence, 5 h; series mostly up to 61 µM. An outline of the steps:
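Cpd-treated ESRE-bla HeLa (5 hr, 37 C) → LiveBLAzer 2 hr RT → CellTiter-Glo 30 min RT → luminescence.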

Experiment [7] is described as follows: qHTS assay to identify small molecule antagonists of the retinoid-related orphan receptor gamma (ROR-gamma) signaling pathway - cell viability counter screen (AID 1159520). Also: nearly all actives have a fitted effect of over 50% in size. Particulars: Tet-on RORgamma CHO cells viability, ATP luminescence, 16 h; series mostly up to 92.4 µM. A digest of the protocol: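 Tet-on ROR gamma CHO cells (1,000/well) were plated 4 hr, given compounds in DMSO for 2 hr at 37 C, then induced with 1 uM final doxycycline for 16 hr. Viability was read as ATP by CellTiter-Glo luminescence after 30 min.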

Experiment [8] has as its target Nuclear receptor ROR-gamma (Homo sapiens) (UniProt P51449). Put plainly: qHTS assay to identify small molecule antagonists of the retinoid-related orphan receptor gamma (ROR-gamma) signaling pathway (AID 1159521; also: nearly all actives have a fitted effect of over 50% in size; also: potency is read from the fitted curve at half-maximal effect). Particulars: Tet-on RORgamma CHO cells, RORE-luciferase, 16 h; series mostly up to 92.4 µM. A digest of the protocol:
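RORγ antagonism is scored from reduced reporter luminescence in Tet-on CHO cells. Induction used 1 uM final doxycycline hyclate for 16 h at 37 C, following a 2 h compound exposure.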

A short description of experiment [9]: qHTS assay to identify small molecule agonists of the AP-1 signaling pathway - cell viability counter screen (AID 1159525; calls by dose curve; also: nearly all actives have a fitted effect of over 55% in size). Particulars: ME-180 AP-1-bla cells viability, ATP luminescence, 5 h; series mostly up to 76.8 µM. An outline of the steps:
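Each titration point was normalised to DMSO and tetra n-octyl ammonium bromide controls. The read was Cell Titer Glo luminescence after 30 min at RT, following 5 h compound exposure of ME-180 AP-1-bla cells at 37 °C.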

A short description of experiment [10]: qHTS assay to identify small molecule agonists of the AP-1 signaling pathway (AID 1159526; calls by dose curve). Particulars: ME-180 (cervical carcinoma) AP-1-bla reporter, beta-lactamase FRET ratio, 5 h; series mostly up to 76.8 µM.
Experiment [11] has as its target Retinoic acid receptor RXR-alpha (Homo sapiens) (UniProt P19793). As to the kind of experiment: qHTS assay to identify small molecule agonists of the RXR signaling pathway (AID 1159527; calls by dose curve; also: nearly all actives have a fitted effect of over 35% in size; also: potency is read from the fitted curve at half-maximal effect). The note with it: HEK293T RXRa-UAS-bla, beta-lactamase ratio, 16 h; series mostly up to 76.8 µM. A digest of the protocol: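 qHTS of the Tox21 10K library in GeneBLAzer RXR-alpha HEK 293T cells carrying a beta-lactamase reporter […]; 16 hr treatment, 9-cis retinoic acid as agonist control, FRET read-out.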

Experiment [12] is described as follows: qHTS assay to identify small molecule agonists of the RXR signaling pathway - cell viability counter screen (AID 1159529). Also: nearly all actives have a fitted effect of over 50% in size. The note with it: RXR-alpha-bla HEK293T viability, CellTiter-Glo, 16 h; series mostly up to 76.8 µM. A digest of the protocol:
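Cell viability is measured by CellTiter-Glo luminescence, 30 min at room temperature, in wells already read for beta-lactamase. Engineered HEK 293T cells (RXR-alpha-UAS-bla) are dosed 16 hr at 37 C. Tetraoctyl ammonium bromide serves as positive control.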

Experiment [13] can be described thus: qHTS assay to identify small molecule antagonists of the retinoid acid receptor (RAR) signaling pathway - cell viability counter screen (AID 1159551). Also: nearly all actives have a fitted effect of over 35% in size. The note with it: C3RL4 cells viability, ATP luminescence (CellTiter-Glo), 6 h; series mostly up to 92.4 µM. A digest of the protocol:
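In this counter screen, the RARE-luciferase line C3RL4 was exposed for 6 h at 37 C and 5% CO2 to compounds with retinol at 1 uM final. Cellular ATP, read by luminescence, served as the viability measure.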

A short description of experiment [14]: qHTS assay to identify small molecule antagonists of the retinoic acid receptor (RAR) signaling pathway (AID 1159552; also: nearly all actives have a fitted effect of over 50% in size). The note with it: C3RL4 RARE luciferase reporter, retinol-stimulated, 6 h; series mostly up to 92.4 µM. An outline of the steps:
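Quantitative HTS in C3RL4 RARE-luciferase reporter cells. Compounds were added with 1 uM (final) retinol; luminescence was read after 6 hr.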

Experiment [15] in a line: qHTS assay to identify small molecule agonists of the retinoic acid receptor (RAR) signaling pathway (AID 1159553). The note with it: C3RL4 RARE luciferase reporter, agonist, 6 h; series mostly up to 73.3 µM. An outline of the steps:
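In this cell-based screen, 1,000 C3RL4 cells per well were cultured overnight, dosed with test chemicals in DMSO for 6 hr, and assessed for RARE luciferase luminescence.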

Results filed as inconclusive are left out. More than one record can exist for a structure, and the calls need not agree. Active and inactive are the calls of the source. Unless noted, calls follow the shape of the dose curve; as a rule, active = well fitted curve in the direction sought with a large enough effect in the repeat runs; inconclusive = weak or mixed curves; inactive = no such curve, though single readings can be large; an effect the other way counts as inactive or inconclusive.

Sequence of Retinoic acid receptor RXR-alpha (Homo sapiens) (P19793 whole entry, looked up): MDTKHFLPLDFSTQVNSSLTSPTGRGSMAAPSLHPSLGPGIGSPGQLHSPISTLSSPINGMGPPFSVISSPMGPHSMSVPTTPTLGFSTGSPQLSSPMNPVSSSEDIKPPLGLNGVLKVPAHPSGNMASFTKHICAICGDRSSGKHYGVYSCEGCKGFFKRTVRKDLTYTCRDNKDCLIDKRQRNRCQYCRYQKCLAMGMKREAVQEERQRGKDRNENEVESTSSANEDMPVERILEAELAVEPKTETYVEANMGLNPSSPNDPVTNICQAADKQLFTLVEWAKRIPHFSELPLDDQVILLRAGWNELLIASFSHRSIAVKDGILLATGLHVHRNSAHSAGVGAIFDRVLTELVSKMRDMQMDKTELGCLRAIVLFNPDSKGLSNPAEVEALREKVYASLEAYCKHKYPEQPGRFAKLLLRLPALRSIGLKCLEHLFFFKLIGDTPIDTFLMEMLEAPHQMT

Consider `CCC1(CC)C(=O)C=CNC1=O`, for which the Potency result in [1], in [2], in experiment [6], in experiment [7], in [8] and in experiment [9] was “inactive” throughout. For the same compound, the Potency entry in experiment [11], in [12], in experiment [13] and in [14] was “inactive” in each case. Moreover, the outcome in experiment [3], in experiment [4], in experiment [5] and in experiment [10] was inactive.

As to `CCC(C(N)=O)N1CCCC1=O` (configuration not stated), the Potency entry in experiment [1], in [2], in experiment [6], in [7], in experiment [8] and in experiment [9] was “inactive” throughout. The Potency entry in experiment [11], in experiment [12], in experiment [13] and in experiment [14] was “inactive” in each case. Moreover, the outcome in [3], in [4], in experiment [5] and in experiment [10] was inactive.

`C#CCOC(=O)/C=C(C)/C=C/CC(C)CCCC(C)C` (configuration not stated): the Potency entry in experiment [2], in [6], in experiment [7], in [8], in [9] and in [12] was “inactive” throughout. In addition, the Potency entry in [13] and in experiment [15] was “inactive” throughout. Moreover, the outcome in experiment [3], in [4], in [5] and in experiment [10] was inactive. Moreover, the Potency in [11] is 49 µM (active).

For the compound `CCNc1nc(NCC)nc(SC)n1`, the Potency result in experiment [1], in [6], in experiment [7], in experiment [8], in experiment [9] and in experiment [11] was “inactive” throughout. Further, the Potency result in experiment [12], in experiment [14] and in experiment [15] was “inactive” in each case. For the same compound, the outcome in experiment [3], in experiment [4], in [5] and in experiment [10] was inactive.

Take `CCCC(C)(COC(N)=O)COC(N)=O`: the Potency result in experiment [1], in experiment [2], in [6], in experiment [7], in [8] and in [9] was “inactive” throughout. The Potency result in experiment [11], in [12], in [13] and in [14] was “inactive” in each case. Further, the result in experiment [3], in experiment [4], in [5] and in [10] was inactive.

With `C[C@H]1CCCC(=O)CCC/C=C/c2cc(O)cc(O)c2C(=O)O1`, the Potency was 42.1 µM (active) and inactive in experiment [1]; 47.2 µM (active) and inactive in experiment [6]; 20.9 µM (active) and inactive in [8]. The Potency entry in [2], in experiment [7], in [9], in [11], in experiment [12] and in experiment [13] was “inactive” throughout. In addition, the result in experiment [3], in experiment [4], in [5] and in experiment [10] was inactive.

`CCOC(=O)COc1ccc(Cl)cc1Cl`: the Potency result in [1], in experiment [2], in experiment [6], in experiment [7], in experiment [8] and in experiment [9] was “inactive” throughout. Moreover, the Potency entry in experiment [11], in experiment [12], in [13] and in experiment [14] was “inactive” throughout. For the same compound, the outcome in experiment [3], in [4], in experiment [5] and in experiment [10] was inactive.

For the compound `ClC(Cl)(Cl)Cl`, the Potency entry in [1], in experiment [2], in [6], in experiment [7], in experiment [8] and in [9] was “inactive” each time. For the same compound, the Potency entry in experiment [11], in experiment [12], in experiment [13] and in [14] was “inactive” throughout. In addition, the result in [3], in experiment [4], in experiment [5] and in [10] was inactive.

For `C[N+]1(C)CCCCC1`, the Potency result in experiment [1], in [6], in [7], in experiment [8], in [9] and in experiment [12] was “inactive” each time. In addition, the Potency result in experiment [13] was “inactive”. In addition, the outcome in [3], in experiment [4], in [5] and in [10] was inactive. The Potency in [11] is 6.09 µM (active).

Consider `COC(=O)[C@@H](N)CCCN/C(N)=N/[N+](=O)[O-]`, for which the Potency entry in [2], in experiment [6], in [7], in [8], in experiment [9] and in experiment [11] was “inactive” throughout. The Potency entry in [12], in experiment [13] and in experiment [14] was “inactive” in each case. The result in [3], in experiment [4], in experiment [5] and in [10] was inactive.

On to `O=[N+]([O-])CCO`, for which the Potency entry in experiment [1], in experiment [6], in experiment [7], in experiment [8], in [9] and in experiment [11] was “inactive” each time. Besides, the Potency entry in [12], in [13] and in experiment [15] was “inactive” throughout. The result in experiment [3], in [4], in experiment [5] and in experiment [10] was inactive.
